Test results taken from ChEMBL document CHEMBL1961873, “Compounds: GSK PKIS; Assays: Nanosyn kinase panel” (2012).

Experiments:
[1] = target: T1, Mitogen-activated protein kinase 12 (Homo sapiens) (UniProt P53778); conditions: at 1 µM;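 also: values are averaged p38gamma kinase inhibition readings, compounds tested at 1 µM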
T1 sequence (whole entry): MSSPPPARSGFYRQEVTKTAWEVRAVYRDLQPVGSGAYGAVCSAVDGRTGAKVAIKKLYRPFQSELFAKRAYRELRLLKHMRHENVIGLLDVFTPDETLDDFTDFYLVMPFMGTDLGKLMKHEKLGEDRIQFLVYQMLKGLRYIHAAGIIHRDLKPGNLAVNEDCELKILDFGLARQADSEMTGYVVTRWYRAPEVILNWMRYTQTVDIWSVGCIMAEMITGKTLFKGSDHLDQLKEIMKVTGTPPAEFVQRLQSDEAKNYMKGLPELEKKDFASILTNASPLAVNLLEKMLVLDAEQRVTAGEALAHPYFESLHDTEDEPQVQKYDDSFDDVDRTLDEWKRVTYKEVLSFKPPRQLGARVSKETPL

[2] = target: SRSF protein kinase 1 (Homo sapiens) (UniProt Q96SB4); conditions: at 0.1 µM
[3] = target: SRSF protein kinase 1 (Homo sapiens) (UniProt Q96SB4); conditions: at 1 µM
[4] = target: Phosphatidylinositol 4,5-bisphosphate 3-kinase catalytic subunit alpha isoform (Homo sapiens) (UniProt P42336); conditions: at 0.1 µM
[5] = target: Phosphatidylinositol 4,5-bisphosphate 3-kinase catalytic subunit alpha isoform (Homo sapiens) (UniProt P42336); conditions: at 1 µM
[6] = target: T2, Phosphatidylinositol 4,5-bisphosphate 3-kinase catalytic subunit delta isoform (Homo sapiens) (UniProt O00329); conditions: at 0.1 µM
T2 sequence (whole entry): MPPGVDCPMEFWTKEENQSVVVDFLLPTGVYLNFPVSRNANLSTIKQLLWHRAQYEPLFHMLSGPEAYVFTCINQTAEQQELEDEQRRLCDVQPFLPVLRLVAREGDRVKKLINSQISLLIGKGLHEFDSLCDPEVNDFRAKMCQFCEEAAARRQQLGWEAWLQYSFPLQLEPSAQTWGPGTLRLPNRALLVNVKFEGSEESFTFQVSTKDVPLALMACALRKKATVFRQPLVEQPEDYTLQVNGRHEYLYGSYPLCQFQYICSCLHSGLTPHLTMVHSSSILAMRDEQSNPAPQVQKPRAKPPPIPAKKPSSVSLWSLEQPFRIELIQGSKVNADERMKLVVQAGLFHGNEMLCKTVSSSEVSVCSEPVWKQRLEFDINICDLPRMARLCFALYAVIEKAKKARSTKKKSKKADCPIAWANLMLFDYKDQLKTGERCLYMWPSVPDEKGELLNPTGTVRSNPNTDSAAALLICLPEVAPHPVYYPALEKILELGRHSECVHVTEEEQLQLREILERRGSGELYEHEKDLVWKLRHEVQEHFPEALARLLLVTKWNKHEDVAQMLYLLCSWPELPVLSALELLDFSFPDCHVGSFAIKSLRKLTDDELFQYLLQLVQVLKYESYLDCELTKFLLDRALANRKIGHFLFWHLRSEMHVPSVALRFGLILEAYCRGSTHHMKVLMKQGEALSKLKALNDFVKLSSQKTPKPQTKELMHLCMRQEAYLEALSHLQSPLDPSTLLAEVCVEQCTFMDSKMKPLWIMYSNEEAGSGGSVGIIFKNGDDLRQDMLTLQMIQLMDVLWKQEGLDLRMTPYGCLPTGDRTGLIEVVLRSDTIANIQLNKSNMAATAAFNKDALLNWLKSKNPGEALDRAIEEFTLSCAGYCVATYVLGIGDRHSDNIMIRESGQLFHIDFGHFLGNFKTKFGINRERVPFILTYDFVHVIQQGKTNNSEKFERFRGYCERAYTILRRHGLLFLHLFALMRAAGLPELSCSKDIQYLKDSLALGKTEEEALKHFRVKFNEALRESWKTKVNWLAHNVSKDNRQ

[7] = target: T2, Phosphatidylinositol 4,5-bisphosphate 3-kinase catalytic subunit delta isoform (Homo sapiens); conditions: at 1 µM
[8] = target: Phosphatidylinositol 4-kinase beta (Homo sapiens) (UniProt Q9UBF8); conditions: at 0.1 µM
[9] = target: Phosphatidylinositol 4-kinase beta (Homo sapiens) (UniProt Q9UBF8); conditions: at 1 µM
[10] = target: Sphingosine kinase 1 (Homo sapiens) (UniProt Q9NYA1); conditions: at 0.1 µM
[11] = target: Sphingosine kinase 1 (Homo sapiens) (UniProt Q9NYA1); conditions: at 1 µM
[12] = target: T3, Sphingosine kinase 2 (Homo sapiens) (UniProt Q9NRA0); conditions: at 0.1 µM
T3 sequence (whole entry): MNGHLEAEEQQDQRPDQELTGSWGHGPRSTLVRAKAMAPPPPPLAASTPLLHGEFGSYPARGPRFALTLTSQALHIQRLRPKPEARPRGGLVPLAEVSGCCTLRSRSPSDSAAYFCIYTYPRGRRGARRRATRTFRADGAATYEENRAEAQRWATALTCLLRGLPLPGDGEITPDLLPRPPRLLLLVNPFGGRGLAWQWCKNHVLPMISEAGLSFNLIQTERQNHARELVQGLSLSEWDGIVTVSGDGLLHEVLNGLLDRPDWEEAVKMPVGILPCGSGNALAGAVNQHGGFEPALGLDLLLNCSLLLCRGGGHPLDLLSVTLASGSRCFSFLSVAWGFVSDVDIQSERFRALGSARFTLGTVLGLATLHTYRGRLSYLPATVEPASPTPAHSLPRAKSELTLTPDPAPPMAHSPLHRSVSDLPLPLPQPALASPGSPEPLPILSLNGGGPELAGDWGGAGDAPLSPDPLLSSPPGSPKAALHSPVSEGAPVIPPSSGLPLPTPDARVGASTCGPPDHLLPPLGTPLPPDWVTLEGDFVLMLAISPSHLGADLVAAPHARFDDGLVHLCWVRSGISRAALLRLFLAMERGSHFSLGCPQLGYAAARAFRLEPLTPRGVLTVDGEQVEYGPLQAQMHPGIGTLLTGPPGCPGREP

[13] = target: T3, Sphingosine kinase 2 (Homo sapiens); conditions: at 1 µM
[14] = target: Casein kinase II subunit alpha (Homo sapiens) (UniProt P68400); conditions: at 0.1 µM
[15] = target: Casein kinase II subunit alpha (Homo sapiens) (UniProt P68400); conditions: at 1 µM
[16] = target: T4, Inhibitor of nuclear factor kappa-B kinase subunit alpha (Homo sapiens) (UniProt O15111); conditions: at 0.1 µM
T4 sequence (whole entry): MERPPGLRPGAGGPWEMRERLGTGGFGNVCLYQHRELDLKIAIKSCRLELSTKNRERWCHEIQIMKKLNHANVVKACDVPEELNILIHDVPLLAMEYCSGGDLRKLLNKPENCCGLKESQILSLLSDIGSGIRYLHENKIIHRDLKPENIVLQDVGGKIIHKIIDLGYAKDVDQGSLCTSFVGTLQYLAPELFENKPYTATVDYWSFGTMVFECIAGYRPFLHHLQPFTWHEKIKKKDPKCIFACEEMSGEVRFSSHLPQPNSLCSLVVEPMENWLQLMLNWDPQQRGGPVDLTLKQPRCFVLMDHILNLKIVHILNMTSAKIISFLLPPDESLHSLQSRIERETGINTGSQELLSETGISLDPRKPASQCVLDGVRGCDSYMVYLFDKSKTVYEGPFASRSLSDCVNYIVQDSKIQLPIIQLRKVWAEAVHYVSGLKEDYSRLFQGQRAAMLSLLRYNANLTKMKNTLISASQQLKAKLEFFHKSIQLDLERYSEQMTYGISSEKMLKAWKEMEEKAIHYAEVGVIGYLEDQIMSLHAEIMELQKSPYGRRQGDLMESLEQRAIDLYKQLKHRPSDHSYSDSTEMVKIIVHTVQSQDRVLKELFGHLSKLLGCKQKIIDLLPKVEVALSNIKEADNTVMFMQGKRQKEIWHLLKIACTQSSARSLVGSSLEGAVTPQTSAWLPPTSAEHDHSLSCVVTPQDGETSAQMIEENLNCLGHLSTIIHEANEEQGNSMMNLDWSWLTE

[17] = target: T4, Inhibitor of nuclear factor kappa-B kinase subunit alpha (Homo sapiens); conditions: at 1 µM
[18] = target: T5, Inhibitor of nuclear factor kappa-B kinase subunit beta (Homo sapiens) (UniProt O14920); conditions: at 0.1 µM
T5 sequence (whole entry): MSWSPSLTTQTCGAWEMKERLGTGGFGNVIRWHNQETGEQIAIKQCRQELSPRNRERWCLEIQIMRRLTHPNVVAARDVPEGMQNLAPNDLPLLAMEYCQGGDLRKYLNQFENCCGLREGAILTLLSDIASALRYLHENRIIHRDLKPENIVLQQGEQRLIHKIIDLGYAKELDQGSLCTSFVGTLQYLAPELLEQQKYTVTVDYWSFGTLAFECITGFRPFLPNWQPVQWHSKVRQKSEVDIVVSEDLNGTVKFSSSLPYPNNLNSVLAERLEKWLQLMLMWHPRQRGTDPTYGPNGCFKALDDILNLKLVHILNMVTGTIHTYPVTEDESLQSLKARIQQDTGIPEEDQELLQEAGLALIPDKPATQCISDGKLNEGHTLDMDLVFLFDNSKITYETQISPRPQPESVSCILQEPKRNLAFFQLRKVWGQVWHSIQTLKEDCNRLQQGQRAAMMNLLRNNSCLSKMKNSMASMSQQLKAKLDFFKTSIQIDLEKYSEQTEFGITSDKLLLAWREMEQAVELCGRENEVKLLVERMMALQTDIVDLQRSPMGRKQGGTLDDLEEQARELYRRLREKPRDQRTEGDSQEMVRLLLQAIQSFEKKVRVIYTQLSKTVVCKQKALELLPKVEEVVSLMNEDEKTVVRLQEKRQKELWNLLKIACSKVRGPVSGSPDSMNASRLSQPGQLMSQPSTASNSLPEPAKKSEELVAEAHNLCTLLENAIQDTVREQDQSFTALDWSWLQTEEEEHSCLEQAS

[19] = target: T5, Inhibitor of nuclear factor kappa-B kinase subunit beta (Homo sapiens); conditions: at 1 µM
[20] = target: T6, Inhibitor of nuclear factor kappa-B kinase subunit epsilon (Homo sapiens) (UniProt Q14164); conditions: at 0.1 µM;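 also: mean inhibition of IKKε reported, from the GSK PKIS dataset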
T6 sequence (whole entry): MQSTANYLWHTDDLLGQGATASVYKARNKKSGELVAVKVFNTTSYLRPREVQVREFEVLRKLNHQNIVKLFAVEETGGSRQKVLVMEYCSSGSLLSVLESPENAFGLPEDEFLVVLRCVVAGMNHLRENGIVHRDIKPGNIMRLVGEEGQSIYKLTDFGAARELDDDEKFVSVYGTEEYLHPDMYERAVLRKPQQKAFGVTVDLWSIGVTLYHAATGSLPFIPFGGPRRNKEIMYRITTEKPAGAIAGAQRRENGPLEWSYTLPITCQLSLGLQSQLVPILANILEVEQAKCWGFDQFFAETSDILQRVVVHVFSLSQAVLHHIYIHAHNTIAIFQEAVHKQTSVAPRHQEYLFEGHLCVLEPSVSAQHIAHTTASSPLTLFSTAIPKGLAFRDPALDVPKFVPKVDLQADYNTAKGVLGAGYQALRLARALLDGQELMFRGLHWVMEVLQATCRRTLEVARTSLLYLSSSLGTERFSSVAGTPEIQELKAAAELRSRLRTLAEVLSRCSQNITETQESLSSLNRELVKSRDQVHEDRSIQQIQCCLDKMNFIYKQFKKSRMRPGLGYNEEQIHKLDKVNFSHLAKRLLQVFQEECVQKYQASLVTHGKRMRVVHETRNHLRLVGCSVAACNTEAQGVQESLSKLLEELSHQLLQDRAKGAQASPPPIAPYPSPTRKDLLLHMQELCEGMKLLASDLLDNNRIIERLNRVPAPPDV

Sequence of Phosphatidylinositol 4-kinase beta (Homo sapiens) (Q9UBF8 2-816 limits assumed): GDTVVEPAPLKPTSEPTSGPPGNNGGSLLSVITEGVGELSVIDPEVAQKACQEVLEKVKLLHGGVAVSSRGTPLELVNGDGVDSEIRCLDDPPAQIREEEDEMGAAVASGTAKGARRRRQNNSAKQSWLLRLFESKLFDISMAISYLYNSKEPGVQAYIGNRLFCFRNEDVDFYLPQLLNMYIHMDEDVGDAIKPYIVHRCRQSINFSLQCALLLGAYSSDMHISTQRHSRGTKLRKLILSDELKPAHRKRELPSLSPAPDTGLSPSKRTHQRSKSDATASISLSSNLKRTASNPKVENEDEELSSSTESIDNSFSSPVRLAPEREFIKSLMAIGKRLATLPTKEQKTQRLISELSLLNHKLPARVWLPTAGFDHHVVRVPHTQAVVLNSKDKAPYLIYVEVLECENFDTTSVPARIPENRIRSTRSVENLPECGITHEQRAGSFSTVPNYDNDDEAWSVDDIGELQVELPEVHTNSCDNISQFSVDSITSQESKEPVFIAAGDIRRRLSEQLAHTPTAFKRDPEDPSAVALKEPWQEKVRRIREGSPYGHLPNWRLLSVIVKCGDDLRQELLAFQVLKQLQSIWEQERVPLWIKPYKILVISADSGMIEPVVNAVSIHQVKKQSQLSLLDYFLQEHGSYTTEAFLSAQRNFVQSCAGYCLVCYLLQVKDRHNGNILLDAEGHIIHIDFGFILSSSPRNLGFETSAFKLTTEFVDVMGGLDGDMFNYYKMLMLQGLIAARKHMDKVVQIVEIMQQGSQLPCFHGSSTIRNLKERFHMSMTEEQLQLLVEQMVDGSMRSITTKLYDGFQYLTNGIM
Sequence of SRSF protein kinase 1 (Homo sapiens) (Q96SB4 whole entry, canonical isoform): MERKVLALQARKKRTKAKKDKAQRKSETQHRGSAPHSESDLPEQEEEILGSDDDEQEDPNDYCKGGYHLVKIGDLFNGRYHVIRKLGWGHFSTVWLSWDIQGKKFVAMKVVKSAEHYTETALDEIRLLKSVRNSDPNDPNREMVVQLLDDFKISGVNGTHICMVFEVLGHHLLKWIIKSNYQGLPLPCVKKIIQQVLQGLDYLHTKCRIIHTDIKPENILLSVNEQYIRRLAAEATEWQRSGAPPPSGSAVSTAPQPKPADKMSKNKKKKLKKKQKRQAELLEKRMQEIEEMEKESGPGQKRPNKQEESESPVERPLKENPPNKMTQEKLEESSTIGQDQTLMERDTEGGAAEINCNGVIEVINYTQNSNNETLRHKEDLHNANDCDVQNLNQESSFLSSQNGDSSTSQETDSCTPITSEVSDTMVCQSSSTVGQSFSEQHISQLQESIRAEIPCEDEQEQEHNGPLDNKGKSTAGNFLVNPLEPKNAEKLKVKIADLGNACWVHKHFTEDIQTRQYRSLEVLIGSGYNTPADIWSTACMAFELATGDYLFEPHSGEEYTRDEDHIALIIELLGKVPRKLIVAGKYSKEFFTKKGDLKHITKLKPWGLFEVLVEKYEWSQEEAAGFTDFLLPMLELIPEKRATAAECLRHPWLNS
Sequence of Phosphatidylinositol 4,5-bisphosphate 3-kinase catalytic subunit alpha isoform (Homo sapiens) (P42336 whole entry, canonical isoform): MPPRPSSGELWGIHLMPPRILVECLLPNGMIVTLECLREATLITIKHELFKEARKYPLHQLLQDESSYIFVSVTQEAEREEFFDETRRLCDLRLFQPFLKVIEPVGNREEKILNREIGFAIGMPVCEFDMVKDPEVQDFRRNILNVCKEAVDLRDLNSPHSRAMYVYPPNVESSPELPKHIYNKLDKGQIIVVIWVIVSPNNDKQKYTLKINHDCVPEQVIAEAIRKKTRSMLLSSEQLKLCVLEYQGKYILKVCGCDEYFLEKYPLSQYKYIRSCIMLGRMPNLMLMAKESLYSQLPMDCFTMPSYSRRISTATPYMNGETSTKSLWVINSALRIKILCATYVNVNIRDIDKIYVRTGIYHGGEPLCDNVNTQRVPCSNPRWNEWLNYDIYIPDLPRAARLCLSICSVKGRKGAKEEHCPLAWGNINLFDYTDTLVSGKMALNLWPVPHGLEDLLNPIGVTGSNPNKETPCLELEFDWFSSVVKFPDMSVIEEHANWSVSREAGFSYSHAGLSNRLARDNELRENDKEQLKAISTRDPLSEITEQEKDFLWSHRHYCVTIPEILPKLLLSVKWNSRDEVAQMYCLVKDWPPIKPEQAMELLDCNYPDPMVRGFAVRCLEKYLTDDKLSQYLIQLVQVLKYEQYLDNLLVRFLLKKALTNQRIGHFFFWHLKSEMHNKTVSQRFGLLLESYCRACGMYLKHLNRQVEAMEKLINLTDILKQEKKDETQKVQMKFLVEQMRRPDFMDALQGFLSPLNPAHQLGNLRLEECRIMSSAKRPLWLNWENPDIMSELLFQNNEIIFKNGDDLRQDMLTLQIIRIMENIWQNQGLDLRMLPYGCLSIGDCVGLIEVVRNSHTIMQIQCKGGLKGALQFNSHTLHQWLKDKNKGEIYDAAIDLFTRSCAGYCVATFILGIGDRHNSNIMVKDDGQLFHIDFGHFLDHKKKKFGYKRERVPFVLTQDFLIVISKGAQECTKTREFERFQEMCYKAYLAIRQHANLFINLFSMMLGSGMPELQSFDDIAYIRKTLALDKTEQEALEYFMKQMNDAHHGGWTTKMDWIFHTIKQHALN
Sequence of Casein kinase II subunit alpha (Homo sapiens) (P68400 whole entry, looked up): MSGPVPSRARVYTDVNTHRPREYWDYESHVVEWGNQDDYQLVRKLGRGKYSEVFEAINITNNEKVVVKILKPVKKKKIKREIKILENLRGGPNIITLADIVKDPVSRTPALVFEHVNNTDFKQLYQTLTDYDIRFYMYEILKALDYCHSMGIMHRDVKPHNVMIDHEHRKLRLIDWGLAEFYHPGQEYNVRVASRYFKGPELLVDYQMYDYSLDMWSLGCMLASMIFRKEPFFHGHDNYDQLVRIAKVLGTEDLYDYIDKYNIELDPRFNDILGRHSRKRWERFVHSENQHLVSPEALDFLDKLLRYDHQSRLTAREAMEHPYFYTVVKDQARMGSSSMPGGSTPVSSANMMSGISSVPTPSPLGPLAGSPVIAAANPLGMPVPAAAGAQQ
Sequence of Sphingosine kinase 1 (Homo sapiens) (Q9NYA1 whole entry): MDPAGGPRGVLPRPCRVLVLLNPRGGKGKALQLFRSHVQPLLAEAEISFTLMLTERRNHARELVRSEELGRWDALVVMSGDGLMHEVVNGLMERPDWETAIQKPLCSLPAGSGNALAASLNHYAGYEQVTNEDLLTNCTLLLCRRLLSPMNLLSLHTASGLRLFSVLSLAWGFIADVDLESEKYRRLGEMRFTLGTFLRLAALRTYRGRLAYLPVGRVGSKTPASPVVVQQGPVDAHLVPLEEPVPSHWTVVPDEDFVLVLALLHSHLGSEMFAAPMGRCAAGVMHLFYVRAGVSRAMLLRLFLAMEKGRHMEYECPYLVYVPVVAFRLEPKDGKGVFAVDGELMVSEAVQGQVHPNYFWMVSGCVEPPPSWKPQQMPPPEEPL

SMILES	inhibition [1] [%]	inhibition [2] [%]	inhibition [3] [%]	inhibition [4] [%]	inhibition [5] [%]	inhibition [6] [%]	inhibition [7] [%]	inhibition [8] [%]	inhibition [9] [%]	inhibition [10] [%]	inhibition [11] [%]	inhibition [12] [%]	inhibition [13] [%]	inhibition [14] [%]	inhibition [15] [%]	inhibition [16] [%]	inhibition [17] [%]	inhibition [18] [%]	inhibition [19] [%]	inhibition [20] [%]
Cc1c2ccc(N(C)c3ccnc(Nc4cccc(S(N)(=O)=O)c4)n3)cc2nn1C	3.53	-1.71	-3.4	4.71	14.4	6.47	29.9	0.59	1.94	1.12	1.41	-0.17	0	0.52	0.25	7.99	3.93	5.79	5.44	4.78
c1cnn2ncc(-c3ccnc(NCCCN4CCOCC4)n3)c2c1	3.02	-1.76	-3.38	6.11	8.31	7.14	7.98	1.61	9.05	-6.03	-3.67	2.35	0	1.83	4.66	8.06	9.01	5.79	4.44	9.87
Cc1cc(O)cc(C)c1/C=C/c1cncc(C(=O)OC(C)(C)C)c1	1.7	-1.51	0.59	5.51	7.91	5.19	6.21	1.7	3.49	2.8	-1.82	0.51	0	4.48	7.86	2.35	1.81	2.36	2.32	4.19
CCOc1ccc2c(-c3ccnc(Nc4cc(OC)cc(C(F)(F)F)c4)n3)cnn2n1	1.08	-1.1	-0.9	-0.03	5.25	-1.72	10.2	3.54	-4.92	-3.8	1.71	4.25	0	4.76	15.3	-1.77	4.02	-0.06	-2.55	2.74
